This passage reports outcome, Potency and max response results from PubChem BioAssay (NCATS).

Inconclusive results are not listed. Unmarked numbers belong to inactive results. The source made the active and inactive calls. The call rests on the fitted dose curve; in most records, active means well fitted inhibition curve with a large enough effect; inconclusive means small, poorly fitted or top-dose-only effect; inactive means flat fitted curve, though single readings scatter.
On the % scale 0 is the no-effect control and ±100 the full control effect; potency means the concentration at half of the fitted maximal effect.

This assay relates to CRL-7250. The experiment in a line: Cytotoxic Profiling of Annotated Libraries Using Quantitative High-Throughput Screening (AID 1296008). Further: nearly all actives have a fitted effect of over 60% in size. The settings on record: Five cell lines viability, CellTiter-Glo ATP luminescence, 48-72 h; max response: hits give low values. The gist of the method:
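Cytotoxicity was measured as CellTiter-Glo ATP luminescence, read after 10 min at room temperature. Compound treatment of the cells lasted 48 or 72 hr at 37 degrees Celsius in a qHTS format.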
Take `CC(=O)O[C@H]1CC[C@@]2(CI)C(=CC[C@@H]3[C@@H]2CC[C@]2(C)C(=O)CC[C@@H]32)C1`: the outcome was inactive.

For `C=C1[C@@H](C)[C@H]2[C@H](Cc3ccccc3)NC(=O)[C@]23OC(=O)/C=C/C(=O)CCC[C@@H](C)C/C=C/[C@H]3[C@@H]1O`, the Potency is 1640 nM (active).

In the case of `C[C@H](CCC(=O)O)C[C@H](C)C[C@H](C)C(=O)/C=C(\O)[C@H](C)C[C@H](C)C/C=C/[C@@H](C)[C@@H](O)[C@@H](C)[C@@H](O)C[C@@H]1CC[C@@](C)([C@H]2CC[C@@](C)([C@@H](C)O)O2)O1`, the Potency was 3170 nM (active).

Turning to `CN(C)c1cc2c(cc1Sc1nc3c(N)nccc3n1CCNCC(C)(C)C)OCO2`, the Potency was 1840 nM (active).

Take `C[C@H]1C/C=C/[C@H]2[C@@H]3O[C@]3(C)[C@@H](C)[C@H]3[C@H](Cc4ccccc4)NC(=O)[C@]32OC(=O)O/C=C/[C@@](C)(O)C1=O`: the Potency was 632 nM (active).

For the compound `CC(C)(C)[C@]1(O)C[C@@H]2OC(=O)C[C@@]23C(=O)O[C@@H]2OC(=O)[C@@H](O)[C@]213`, the max response was 1.12%.

Turning to `N#CC(O[C@@H]1O[C@H](CO)[C@@H](O)[C@H](O)[C@H]1O)c1ccccc1` (stereo partly drawn), the result was inactive.

Regarding `COC1CC(O[C@H]2CC[C@]3(C)C4CC[C@]5(C)[C@@H](C6=CC(=O)OC6)[C@@H](OC(C)=O)C[C@]5(O)C4CC[C@@H]3C2)OC(C)C1O` (stereo partly drawn), the Potency is 317 nM (active).

For `CC(=O)O[C@H]1CN2CCC1CC2`, the max response was -2.3%.

Take `CC(=O)OC[C@]12C[C@H](O)C(C)=C[C@H]1O[C@@H]1[C@H](O)[C@@H](OC(C)=O)[C@@]2(C)[C@]12CO2`: the Potency was 36 nM (active).

On to `CC1=CC(=O)[C@@H](O)[C@]2(C)C3[C@@H](O)[C@@H]4OC(=O)[C@@H]([C@H]4C)[C@]3(C)C(=O)C[C@@H]12` (stereo partly drawn), for which the Potency is 3210 nM (active).

Regarding `CC[C@@H]1C[C@H]2CC[C@H](O2)[C@H](C)C(=O)O[C@@H](C)C[C@@H]2CC[C@@H](O2)[C@@H](C)C(=O)O[C@H](CC)C[C@H]2CC[C@H](O2)[C@H](C)C(=O)O[C@@H](C)C[C@@H]2CC[C@@H](O2)[C@@H](C)C(=O)O1`, the Potency is 385 nM (active).

Turning to `N#Cc1cn([C@@H]2O[C@H](CO)[C@H](O)[C@@H]2O)c2ncnc(N)c12`, the Potency was 58 nM (active).
